Screening results deposited in PubChem BioAssay by Broad Institute.
This excerpt belongs to a sample that is enriched for hits.
PRC2 inh = blocks human EZH2/PRC2 H3K27 methylation. DELFIA TRF, 1 h. inhibition, % at 12.5 µM. 57,000 tested, 0.35% active;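 active = mean inhibition of replicates at least 50% and every single replicate also reaching 50%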;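 note: dimethyl H3K27 on biotinylated H3 21-44 peptide detected by antibody; plate controls were median neutral control wells for no effect and median positive control wells for full effect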
An asterisk follows results filed as active.

SMILES | PRC2 inh
O=[N+]([O-])c1cccc(S(=O)(=O)NCCOc2cccc3cccnc23)c1 | -5
COc1c(OC)c(O)c2c(=O)c(O)c(-c3ccccc3)oc2c1OC | -30
Cc1cc(C)nc(NS(=O)(=O)c2ccc(NC(=O)c3ccc(-c4ccccc4)cc3)cc2)n1 | 56*
CC(=O)c1cccc(NC(=O)CSc2nc(-c3ccccc3)c(-c3ccccc3)o2)c1 | 31
CO[C@@H]1CN(C)C(=O)c2ccc(NS(=O)(=O)c3cccc(F)c3)cc2OC[C@@H](C)N(Cc2cc(F)ccc2F)C[C@H]1C | 38
O=C(COc1cc(O)c2c(=O)c3ccccc3oc2c1)c1ccc(Cl)cc1 | 13
CCc1cc(C(=O)OC)c(NC(=O)c2cc(-c3cccnc3)nc3ccc(Br)cc23)s1 | -5
O=C(NC=Nc1cccnc1)c1cccc(COCC(F)(F)F)c1 | 3
CCOC(=O)c1c(NC(=O)CSc2ncn[nH]2)sc2c1CCCCC2 | 6
CC1(C)CC[C@]2(C(=O)O)CC[C@]3(C)C(=CCC4[C@@]5(C)C[C@@H](O)[C@H](O)[C@@](C)(CO)C5CC[C@]43C)[C@@H]2[C@@H]1O (stereo partly specified) | 55*
C[C@@H]1O[C@@H](OCC2OC(OC3C(OC4C(Oc5c(-c6ccc(O)c(O)c6)oc6cc(O)cc(O)c6c5=O)OC(CO)C(O)C4O)OC(CO)C(O)C3O)C(O)C(O)C2O)[C@H](O)[C@H](O)[C@H]1O (stereo partly specified) | 6
CCOc1ccccc1NC(=O)C(C)Oc1ccc(OC)cc1 (stereo unspecified) | 10
CC1(CCOC2OC(CO)C(O)C(O)C2O)CCC2C(=CCC3C(C)(C(=O)O)CCCC23C)C1 (stereo unspecified) | 13
